Values joined by “and” are separate entries in the source; they are usually repeats but may differ in a detail not shown here. Identical values can stand only once. In all, about 5,500 compounds went through this assay and about 2,000 (36%) were called active. About 18% were inconclusive and are not listed. Cut-off read from the data, not from the text of the source: active = normalized growth mostly below about 0.91 (no sharp cut-off); inconclusive = no clear call, values can overlap the other calls; inactive = mostly above about 0.92. Some of the results follow.
Assay: chemical genetic growth profiling, strain panel (AID 1159580);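 note: tested at 20 µM; growth read once vehicle control cultures reached saturation at 30 °C; 1 = growth at the plate median or of vehicle wells; lower values mean less growth of the strain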
Conditions: S. cerevisiae deletion strains, growth OD

Measured: normalized growth

O=C1c2ccccc2C(=O)c2c1ccc(O)c2O
inactive: locus YDR195W, strain ref2 0.892
active: locus YAL021C, strain ccr4, stronger effect = lower value 0.213 | locus YAL026C, strain drs2, stronger effect = lower value 0.273 | locus YAL030W, strain snc1, stronger effect = lower value 0.578 | locus YBL061C, strain skt5, stronger effect = lower value 0.44 | locus YBR009C, strain hhf1, stronger effect = lower value 0.532 | locus YBR021W, strain FUR4, stronger effect = lower value 0.671 | locus YBR023C, strain chs3, stronger effect = lower value 0.38 | locus YBR171W, strain sec66, stronger effect = lower value 0.681 | locus YBR229C, strain ROT2, stronger effect = lower value 0.399 | locus YBR231C, strain swc5, stronger effect = lower value 0.3 | locus YBR279W, strain paf1, stronger effect = lower value 0.512 | locus YCL011C, strain gbp2, stronger effect = lower value 0.501 | locus YCL016C, strain dcc1, stronger effect = lower value 0.564 | locus YCL029C, strain bik1, stronger effect = lower value 0.342 | locus YCL061C, strain MRC1, stronger effect = lower value 0.608 | locus YCL069W, strain vba3, stronger effect = lower value 0.52 | locus YCR088W, strain abp1, stronger effect = lower value 0.679 | locus YDL005C, strain med2, stronger effect = lower value 0.663 | locus YDL035C, strain GPR1, stronger effect = lower value 0.231 | locus YDL040C, strain nat1, stronger effect = lower value 0.703 | locus YDL074C, strain BRE1, stronger effect = lower value 0.178 | locus YDL101C, strain DUN1, stronger effect = lower value 0.235 | locus YDL185W, strain tfp1, stronger effect = lower value 0.816 | locus YDL192W, strain arf1, stronger effect = lower value 0.301 | locus YDR001C, strain nth1, stronger effect = lower value 0.722 | locus YDR069C, strain doa4, stronger effect = lower value 0.401 | locus YDR101C, strain arx1, stronger effect = lower value 0.549 | locus YDR137W, strain rgp1, stronger effect = lower value 0.261 | locus YDR159W, strain sac3, stronger effect = lower value 0.722 | locus YDR162C, strain NBP2, stronger effect = lower value 0.0628 | locus YDR297W, strain sur2, stronger effect = lower value 0.559 | locus YDR318W, strain mcm21, stronger effect = lower value 0.34 | locus YDR334W, strain swr1, stronger effect = lower value 0.298 | locus YDR335W, strain msn5, stronger effect = lower value 0.56 | locus YDR388W, stronger effect = lower value 0.149 | locus YDR392W, strain spt3, stronger effect = lower value 0.321 | locus YDR502C, strain sam2, stronger effect = lower value 0.391 | locus YEL003W, strain gim4, stronger effect = lower value 0.504 | locus YEL037C, strain rad23, stronger effect = lower value 0.552 | locus YEL061C, strain CIN8 (second series), stronger effect = lower value 0.694 | locus YEL061C, strain CIN8, stronger effect = lower value 0.39 | locus YER015W, strain faa2, stronger effect = lower value 0.39 | locus YER016W, strain bim1, stronger effect = lower value 0.675 | locus YER110C, stronger effect = lower value 0.412 | locus YER111C, strain swi4, stronger effect = lower value 0.566 | locus YER155C, strain BEM2 (second series), stronger effect = lower value 0.441 | locus YER155C, strain BEM2, stronger effect = lower value 0.276 | locus YER167W, strain BCK2, stronger effect = lower value 0.245 | locus YFR010W, strain ubp6, stronger effect = lower value 0.557 | locus YGL078C, strain dbp3, stronger effect = lower value 0.872 | locus YGL086W, strain mad1, stronger effect = lower value 0.291 | locus YGL167C, strain pmr1, stronger effect = lower value 0.554 | locus YGL173C, strain kem1, stronger effect = lower value 0.248 | locus YGL227W, strain vid30, stronger effect = lower value 0.777 | locus YGL240W, strain doc1, stronger effect = lower value 0.442 | locus YGL248W, strain PDE1, stronger effect = lower value 0.21 | locus YGL253W, strain hxk2, stronger effect = lower value 0.295 | locus YGR078C, strain PAC10, stronger effect = lower value 0.182 | locus YGR135W, strain pre9, stronger effect = lower value 0.394 | locus YGR252W, strain gcn5, stronger effect = lower value 0.456 | locus YHR013C, strain ard1, stronger effect = lower value 0.427 | locus YHR027C, strain rpn1, stronger effect = lower value 0.349 | locus YHR030C, strain SLT2, stronger effect = lower value 0.613 | locus YHR079C, strain IRE1 (second series), stronger effect = lower value 0.434 | locus YHR079C, strain IRE1, stronger effect = lower value 0.67 | locus YHR094C, strain hxt1, stronger effect = lower value 0.417 | locus YHR129C, strain ARP1, stronger effect = lower value 0.216 | locus YHR142W, strain chs7, stronger effect = lower value 0.339 | locus YHR200W, strain rpn10, stronger effect = lower value 0.488 | locus YIL066C, strain RNR3, stronger effect = lower value 0.174 | locus YIL073C, strain SPO22, stronger effect = lower value 0.221 | locus YIL125W, strain kgd1, stronger effect = lower value 0.864 | locus YIR030C, strain dcg1, stronger effect = lower value 0.466 | locus YJL092W, strain hpr5, stronger effect = lower value 0.665 | locus YJL095W, strain BCK1 (second series), stronger effect = lower value 0.22 | locus YJL095W, strain BCK1, stronger effect = lower value 0.0992 and 0.647 | locus YJL115W, strain asf1, stronger effect = lower value 0.644 | locus YJL129C, strain trk1, stronger effect = lower value 0.33 | locus YJL134W, strain LCB3, stronger effect = lower value 0.309 | locus YJL154C, strain vps35, stronger effect = lower value 0.718 | locus YJL164C, strain tpk1, stronger effect = lower value 0.414 | locus YJL166W, strain qcr8, stronger effect = lower value 0.446 | locus YJL168C, strain set2, stronger effect = lower value 0.52 | locus YJL187C, strain SWE1 (second series), stronger effect = lower value 0.192
